These results are taken from PubChem BioAssay (NCI).

Among the test systems are NCI-H23 lung; NCI-H226 lung; NCI-H322M lung; HOP-62 NSCLC; NCI-H460 lung; HOP-92 NSCLC; NCI-H522 lung; A549/ATCC NSCLC; 786-0 renal; COLO 205 colon.
Assay in all cases: NCI-60 one-dose screen, 48 h (100 = growth as untreated, 0 = no growth, -100 = all killed)
What all share (details): 10 µM unless noted

Compounds without any hit were thinned out: in the full panel of roughly 83,000, 20% have a hit.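 Cell lines were cultured in 96-well plates, exposed to a single compound concentration, and assessed for percent growth 48 hours later.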 Values without a mark were called inactive. Calls of active or inactive are those of the source. How the source made its calls: active means growth percent below 10; inactive means the rest.

In the case of `CCN(CC)C(=O)C[N+](C)(C)CCOC(c1ccccc1)c1ccccc1`, the growth with NCI-H23 lung was 95.2%; in the assay with NCI-H226 lung, 102%; with NCI-H322M lung, 104%; in the assay with HOP-62 NSCLC, 103%; in the assay with NCI-H460 lung, 109%; in the assay with HOP-92 NSCLC, 113%. The growth is 105% in the assay on NCI-H522 lung, 101% in the assay on A549/ATCC NSCLC, 102% with 786-0 renal and 112% in the assay with COLO 205 colon.

Turning to `COc1cc2nccc(Oc3ccc(NC(=O)C4(C(=O)Nc5ccc(F)cc5)CC4)cc3)c2cc1OC`, the growth is 14.4% in the assay on NCI-H23 lung; 11.7% in the assay on NCI-H226 lung; 12.1% in the assay with NCI-H322M lung; 9.04% (active) with HOP-62 NSCLC; 6.12% (active) with NCI-H460 lung; -36.9% (active) in the assay with HOP-92 NSCLC. For the same compound, the growth in the assay with NCI-H522 lung was 11.4%; in the assay with A549/ATCC NSCLC it was 2.35% (active); in the assay on 786-0 renal it was 13.1%; in the assay on COLO 205 colon, -44.7% (active).

As for `COc1cc2ncnc3c2cc1OCCCCCN(C)Cc1ccc(Br)cc1N3`, the growth was 70.2% with NCI-H23 lung; 88.3% in the assay on NCI-H226 lung; 0.138% (active) in the assay on NCI-H322M lung; 74.5% with HOP-62 NSCLC; 36.7% in the assay with NCI-H460 lung; 64.6% with HOP-92 NSCLC. Moreover, the growth with NCI-H522 lung is -9.44% (active); with A549/ATCC NSCLC it was 35.1%; in the assay on 786-0 renal, 68.7%; in the assay on COLO 205 colon, 51.3%.

As to `CC(C)c1cc(CNc2nc(Nc3cc(C4CC4)[nH]n3)cc(N3CCN(C)CC3)n2)on1`, the growth was -25% (active) in the assay on NCI-H23 lung; -3.34% (active) in the assay with NCI-H226 lung; -20.1% (active) in the assay on NCI-H322M lung; -23.5% (active) in the assay on HOP-62 NSCLC; -47.6% (active) in the assay on NCI-H460 lung; -10.9% (active) in the assay on HOP-92 NSCLC. Besides, the growth in the assay with NCI-H522 lung is -34.7% (active); in the assay with A549/ATCC NSCLC it was 3.1% (active); in the assay on 786-0 renal, 10.3%; in the assay with COLO 205 colon, -69.6% (active).

Consider `CCOC(=O)C1=C(C)NC(=O)NC1c1cc(=O)oc2ccc(C)cc12` (stereo not given), for which the growth in the assay on NCI-H23 lung is 96.9%; with NCI-H226 lung it was 93.4%; in the assay on NCI-H322M lung, 98.6%; in the assay on HOP-62 NSCLC, 105%; in the assay with NCI-H460 lung, 108%; in the assay with HOP-92 NSCLC, 95.6%. For the same compound, the growth was 81.5% in the assay on NCI-H522 lung, 97.6% with A549/ATCC NSCLC, 102% in the assay with 786-0 renal and 105% in the assay with COLO 205 colon.

On to `O=C(Cc1ccc(-c2ccc(OCCN3CCOCC3)cc2)cn1)NCc1ccccc1`, for which the growth with NCI-H23 lung is 29%; in the assay on NCI-H226 lung, 48.8%; with NCI-H322M lung, 33.1%; in the assay on HOP-62 NSCLC it was -3.09% (active); in the assay on NCI-H460 lung, 2.01% (active); in the assay with HOP-92 NSCLC, 27.6%. For the same compound, the growth in the assay on NCI-H522 lung is -5.77% (active); in the assay on A549/ATCC NSCLC it was 4.91% (active); in the assay with 786-0 renal, 24.2%; with COLO 205 colon, -65.3% (active).

`COc1cc(Nc2ncc(F)c(Nc3ccc4c(n3)NC(=O)C(C)(C)O4)n2)cc(OC)c1OC`: the growth in the assay on NCI-H23 lung is 52.1%; in the assay with NCI-H226 lung, 12.2%; in the assay on NCI-H322M lung, 41.8%; in the assay on HOP-62 NSCLC, 27.3%; in the assay on NCI-H460 lung it was 65%; in the assay with HOP-92 NSCLC, 2.19% (active). Further, the growth is 6.57% (active) in the assay on NCI-H522 lung, 26.8% with A549/ATCC NSCLC, 29% in the assay with 786-0 renal and 18.9% in the assay with COLO 205 colon.

Consider `Cn1c(=O)c(F)c(Nc2ccc(I)cc2F)c2c(=O)n(C[C@@H](O)CO)cnc21`, for which the growth with NCI-H23 lung was 21.5%; in the assay on NCI-H226 lung it was 52.5%; with NCI-H322M lung it was 14%; in the assay on HOP-62 NSCLC it was 22.5%; with NCI-H460 lung it was 62.3%; in the assay on HOP-92 NSCLC it was -23.8% (active). The growth is 41.4% in the assay with NCI-H522 lung, 19.2% with A549/ATCC NSCLC, 58.3% with 786-0 renal and 2.24% (active) in the assay on COLO 205 colon.

With `Cc1nc2ccc(-n3ncc(C(=O)c4cc5ccccc5[nH]4)c3N)cc2[nH]1`, the growth with NCI-H23 lung was 74%; in the assay on NCI-H226 lung it was 48.4%; with NCI-H322M lung, 86.5%; in the assay with HOP-62 NSCLC, 55.9%; in the assay with NCI-H460 lung, 5.14% (active); in the assay on HOP-92 NSCLC, 74.8%. For the same compound, the growth was 36.5% in the assay on NCI-H522 lung, 36.9% with A549/ATCC NSCLC, 55.2% in the assay on 786-0 renal and 38.7% with COLO 205 colon.

As for `Ic1ccccc1-c1ccccc1`, the growth in the assay on NCI-H23 lung was 102%; in the assay on NCI-H226 lung, 106%; in the assay on NCI-H322M lung it was 114%; in the assay on HOP-62 NSCLC, 100%; in the assay on NCI-H460 lung it was 100%; in the assay with HOP-92 NSCLC it was 87.3%. The growth with NCI-H522 lung was 94.9%; in the assay on A549/ATCC NSCLC it was 87.9%; with 786-0 renal, 108%; with COLO 205 colon, 96.4%.

For `CCC1(/C=N/NC(N)=S)NC(=O)NC1=O` (stereo not given), the growth with NCI-H23 lung was 99.2%; in the assay with NCI-H226 lung, 96.6%; with NCI-H322M lung, 106%; in the assay on HOP-62 NSCLC, 78.8%; with NCI-H460 lung, 109%; in the assay on HOP-92 NSCLC, 95.5%. Besides, the growth with NCI-H522 lung was 83.2%; in the assay on A549/ATCC NSCLC, 62.5%; in the assay on 786-0 renal it was 105%; in the assay with COLO 205 colon, 111%.

Turning to `CCNCCNc1cc(-c2ccc(Cl)c(Cl)c2)c(C#N)c2nc3ccccc3n12`, the growth is -72.8% (active) with NCI-H23 lung; -74.2% (active) with NCI-H226 lung; -83.5% (active) with NCI-H322M lung; -75.6% (active) with HOP-62 NSCLC; -71.2% (active) in the assay with NCI-H460 lung; -85.8% (active) in the assay with HOP-92 NSCLC. In addition, the growth was -78.1% (active) with NCI-H522 lung, -87.3% (active) in the assay on A549/ATCC NSCLC, -84.8% (active) in the assay with 786-0 renal and -83.7% (active) in the assay on COLO 205 colon.

With `CCc1nc(C(N)=O)c(Nc2ccc(N3CCC(N4CCN(C)CC4)CC3)c(OC)c2)nc1NC1CCOCC1`, the growth in the assay with NCI-H23 lung was 32.5%; with NCI-H226 lung it was 38.2%; with NCI-H322M lung it was 43.3%; in the assay with HOP-62 NSCLC, 16.9%; with NCI-H460 lung, 17.2%; in the assay on HOP-92 NSCLC, -25.2% (active). Besides, the growth in the assay with NCI-H522 lung was 1.52% (active); in the assay on A549/ATCC NSCLC it was 12.4%; in the assay on 786-0 renal, 10.2%; with COLO 205 colon, -46.5% (active).
